Source: PubChem BioAssay
LYPLA2 inh = blocks human lysophospholipase 2, a PME1 counter-screen; inhibition, % at 5.9 µM; hit rate 0.38% among 320,000; O95372; recombinant LYPLA2, FP-Rh probe fluorescence polarization; AID 2177;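 active = inhibition above the screen-wide mean plus 3 SD, limit set per campaign, cut at about 26% in these data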
Target sequence (O95372 whole entry, looked up): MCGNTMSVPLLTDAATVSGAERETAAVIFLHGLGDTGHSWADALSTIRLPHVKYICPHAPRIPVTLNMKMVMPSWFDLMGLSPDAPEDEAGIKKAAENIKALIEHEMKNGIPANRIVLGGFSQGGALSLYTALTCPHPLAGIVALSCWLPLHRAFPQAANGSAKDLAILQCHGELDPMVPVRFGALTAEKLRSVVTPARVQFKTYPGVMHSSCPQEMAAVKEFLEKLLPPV
Fam108B counter = Fam108B inhibition, counter-screen for RBBP9 inhibitors. inhibition, % at 9.51 µM. recombinant Fam108B, FP-Rh probe fluorescence polarization. hit rate 0.33% among 300,000. AID 1947;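 active = inhibition above the screen mean inhibition plus 3 SD, computed separately per campaign, cut at about 18% in these data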;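 note: inhibitors lower polarization as less probe binds the enzyme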
PAD4 inh = inhibitors of human PAD4 | Q9UM07 | recombinant PAD4, RCA probe fluorescence polarization | inhibition, % at 6.36 µM | hit rate 0.41% among 330,000 | AID 485272;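 active = percent inhibition above a cutoff equal to the mean of all tested compounds plus 3 SD, cut at about 15% in these data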
PME-1 primary = blocks human protein phosphatase methylesterase 1; Q9Y570; recombinant PME-1, FP-Rh probe fluorescence polarization; inhibition, % at 5.9 µM; hit rate 0.53% among 320,000;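 active = inhibition above the campaign mean of all compounds plus 3 SD, cut at about 26% in these data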;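 note: competitive labeling of PME-1 active site by serine hydrolase directed probe; inhibitors block probe labeling so polarization falls and inhibition rises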
GSTO1 counter = counter-screen for RBBP9 inhibitors: inhibitors of human GSTO1 | recombinant GSTO1, activity-based probe fluorescence polarization | inhibition, % at 5.96 µM | hit rate 1.1% among 300,000 | AID 1974;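 active = inhibition above the campaign mean inhibition plus 3 SD, cut at about 35% in these data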
LYPLA1 inh = blocks human lysophospholipase 1, a PME1 counter-screen | O75608 | hit rate 0.16% among 320,000 | inhibition, % at 5.9 µM | recombinant LYPLA1, FP-Rh probe fluorescence polarization;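 active = inhibition above the mean of all tested compounds plus 3 SD, set per campaign, cut at about 14% in these data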;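 note: inhibitors block serine hydrolase probe labeling of LYPLA1 so polarization falls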
Target sequence (O75608 whole entry, looked up): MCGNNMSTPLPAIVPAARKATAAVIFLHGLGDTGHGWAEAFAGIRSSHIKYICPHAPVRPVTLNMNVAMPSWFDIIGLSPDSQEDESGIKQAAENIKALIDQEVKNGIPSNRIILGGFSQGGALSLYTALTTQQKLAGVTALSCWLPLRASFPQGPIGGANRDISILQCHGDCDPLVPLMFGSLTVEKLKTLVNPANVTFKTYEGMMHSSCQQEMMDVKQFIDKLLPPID
PAD4 FP conf = PAD4 (human) inhibition, confirmed. shares compounds with PAD4 inh. recombinant PAD4, RCA probe fluorescence polarization. inhibition, % at 6.36 µM. hit rate 28% among 1,200;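 active = mean inhibition across replicates above the hit cutoff set by the earlier primary screen, cut at about 15% in these data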;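 note: inhibitors block active-site labeling by the probe so polarization falls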
Hits are given with their value; . = inactive; / = no result shown. An excerpt weighted towards active compounds, which were near 1.8% of everything screened.

SMILES	LYPLA2 inh	Fam108B counter	PAD4 inh	PME-1 primary	GSTO1 counter	LYPLA1 inh	PAD4 FP conf
O=C(NCCCO)c1nnc(Cc2c(F)cccc2Cl)o1	.	.	49.9	.	.	.	.
COc1cc(SC#N)ccc1N=Cc1c(C)[nH]n(-c2cccc3ccccc23)c1=O	.	.	30.9	.	.	.	45.5
CC[n+]1c(/C=C/N(C)c2ccccc2)oc2ccc(Cl)cc21	.	.	.	.	.	.	/
COc1ccc(N(C)S(=O)(=O)c2cccc(C(=O)OCC(=O)N3CC(C)CC(C)C3)c2)cc1 (centres undefined)	/	/	17.1	/	/	/	.
C[C@H](CO)N1C[C@H](C)[C@@H](CN(C)C(=O)Nc2ccc(C(F)(F)F)cc2)Oc2ccc(NC(=O)CCC(F)(F)F)cc2C1=O	/	/	.	/	/	/	/
CCC(C)NC(=O)CSc1ccc(S(=O)(=O)N(C)C2CCCCC2)cn1 (centres undefined)	/	/	.	/	/	/	/
CCOC(=O)C1=C(C)N=c2s/c(=C\c3ccc(OCC(=O)O)cc3)c(=O)n2C1c1ccc(OC(C)C)cc1 (centres undefined)	.	.	18.5	.	.	.	.
Cc1ccccc1C(=O)N1CCN(c2ccc(NC(=S)NC(=O)c3ccco3)cc2)CC1	.	.	.	.	.	.	/
Cc1cc(N/N=C/c2ccc(O)cc2O)c2ccccc2n1	.	.	.	.	.	.	/
CCN(CC)c1nc(N)nc(NS(=O)(=O)c2ccc(Cl)cc2)n1	.	.	27.0	.	.	.	.
Cc1cc(C(C)(C)C)c(O)c(C(C)(C)C)c1	.	.	.	.	.	.	/
O=C(NCCC1=CCCCC1)C1CCN(S(=O)(=O)c2cccc(C(F)(F)F)c2)CC1	.	/	.	.	/	.	/
CC(NC(=O)CCNC(=O)c1ccc(Br)cc1)c1ccc(-n2ccnc2)cc1 (centres undefined)	.	.	.	.	.	.	/
Cc1ccc(S(=O)(=O)NNC(=O)Nc2ccc([N+](=O)[O-])cc2)c(C)c1	.	.	.	.	.	.	/
CCOC(=O)C1=C(C)N=c2s/c(=C/c3ccc(OCC(=O)O)cc3)c(=O)n2C1c1cc(OC)c(OC)c(OC)c1 (centres undefined)	.	.	25.0	.	.	.	.
COc1ccc(/C=N/Nc2nncn2N)cc1Br	.	.	53.0	.	.	.	.
COc1cc(/C=N/Nc2nncn2N)ccc1OCc1c(C)no[n+]1[O-]	.	.	45.4	.	.	.	.
O=[N+]([O-])c1cc(S(=O)(=O)Nc2ccccc2)ccc1N1CCN(c2ccc(O)cc2)CC1	.	.	.	.	.	.	/
CS(=O)(=O)c1ccc(-c2sc3cc4c(cc3c2C(=O)NN2CCOCC2)OCO4)cc1	/	/	.	/	/	/	/
CC1(NC(=O)Cc2c(Cl)cccc2Cl)CCS(=O)(=O)C1 (centres undefined)	.	/	.	.	/	.	/
CC(=O)NCCC(=O)Nc1nc2ccc(Oc3ccccc3)cc2s1	.	.	.	.	.	.	/
Fc1ccc(-n2nnc(-c3cccnc3Cl)n2)cc1	.	.	.	.	.	.	/
COc1ccc(CCNC(=O)CSc2nc3ncccc3[nH]2)c(OC)c1	.	.	.	.	.	.	/
Cc1ccc(NC(=O)CCNS(=O)(=O)c2ccc3[nH]c(=O)oc3c2)cc1F	.	.	20.9	.	.	.	.
c1ccc(Nc2cc(Nc3ccccc3)[nH]n2)cc1	.	.	30.8	.	.	.	.
SMILES	LYPLA2 inh	Fam108B counter	PAD4 inh	PME-1 primary	GSTO1 counter	LYPLA1 inh	PAD4 FP conf
Nc1c(C(=O)N/N=C/c2cccnc2)oc2nc(-c3ccco3)cc(-c3ccco3)c12	.	.	.	.	.	.	/
COc1cc(NC(=O)c2cc(C)nc3ccccc23)cc(OC)c1OC	.	.	28.5	.	.	.	.
COc1cc(-c2nc(C(=O)NCC3CCCO3)cc3c2[nH]c2ccccc23)cc(OC)c1OC (centres undefined)	.	.	32.6	.	.	.	37.9
COCCNC(=O)c1cn(C)c2ccccc2c1=O	.	.	.	.	.	.	/
COc1cc(SC#N)ccc1N=Cc1c(C)[nH]n(-c2ccc(C)cc2C)c1=O	.	.	22.3	.	.	.	36.5
COc1ccccc1-c1nc(C(=O)NCC2CCCO2)cc2c1[nH]c1ccccc12 (centres undefined)	.	.	36.7	.	.	.	33.3
CCOC(=O)C1=C(C)N=c2s/c(=C\c3cccc(OCC(=O)O)c3)c(=O)n2C1c1ccccc1OC (centres undefined)	.	.	.	.	.	.	/
CN(CCO)c1nc(N)c2c(N)nc3c(c2c1C#N)CC(=O)N3C1CCCC1	.	.	15.9	.	.	.	.
CN(C)c1ccc(S(=O)(=O)NCC(=O)NCc2ccccc2)cc1[N+](=O)[O-]	.	.	.	.	.	.	/
O=C(O)CSCC(=O)Nc1ccc(Cl)cc1C(F)(F)F	.	.	.	.	.	.	/
CCOC(=O)C1CCCN(C(=O)c2ccc(C(=O)c3ccccc3)cc2)C1 (centres undefined)	.	/	.	.	/	.	/
Cc1onc(C(=O)N2CCOCC2)c1[N+](=O)[O-]	.	.	21.8	.	.	.	19.2
Oc1ccc(C=Nc2cccc3ncccc23)c(O)c1	.	.	15.6	.	.	.	.
CCC1Cc2c(nc(N)c3c(N)nc(N4CCCCC4)c(C#N)c23)O1 (centres undefined)	.	.	.	.	.	.	/
O=C(CN1CCCCC1)Nc1ccc(C(F)(F)F)cc1Cl	.	.	18.1	.	.	.	.
Cc1ccc(C)c(Cn2ncc3ccccc32)c1	.	.	.	.	.	.	/
COc1cccc(C2C(C(=O)Nc3ccccc3)=C(C)N=c3s/c(=C/c4ccc(OCC(=O)O)cc4)c(=O)n32)c1 (centres undefined)	.	.	19.0	.	.	.	.
COc1cccc2cc(C(=O)NC3CC(C)(C)NC(C)(C)C3)c(=O)oc12	.	.	78.9	.	.	.	.
Cc1nnc(N/N=C/c2cccc(C(F)(F)F)c2)n1N	.	.	35.0	.	.	.	.
Cc1nnc(N/N=C/c2ccccc2C(F)(F)F)n1N	.	.	18.5	.	.	.	.
COc1ccc(-n2c(C)cc(/C=N/Nc3nnc(C)n3N)c2C)cc1	.	.	36.1	.	45.9	.	.
CC(=O)Nc1ccc(C(=O)CCl)cc1	.	/	.	.	/	.	/
O=C(c1noc2c1CCCC2)N1CCCC(N2CCN(c3ccccc3F)CC2)C1 (centres undefined)	.	.	.	.	.	.	/
Cc1ccc(Cn2c(C(C)Nc3nc(-c4ccc(Cl)c([N+](=O)[O-])c4)cs3)nc3cc(C(F)(F)F)ccc32)cc1 (centres undefined)	.	.	.	.	.	.	/
Cc1nnc(N/N=C/c2cccc(OCc3ccc(Cl)c(Cl)c3)c2)n1N	.	.	33.5	.	46.3	.	.
O=C(NC(=S)Nc1ccc(F)c([N+](=O)[O-])c1)c1ccccc1F	.	.	17.5	.	.	.	.
O=C(CS)Nc1ccc2ccccc2c1	.	.	28.2	.	.	.	.
